Measurements reported in PubChem BioAssay (NCI).
About 83,000 compounds went through this panel and 20% of them were active in at least one assay; those are over-represented in the sample as a whole.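 Step 1: grow cells in 96-well plates. Step 2: add test compound at a single concentration. Step 3: incubate 48 h. Step 4: record percent growth.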 A number with no mark means an inactive call. Activity calls are given as the source filed them. Rule for the calls: active = growth percent below 10; inactive = the rest.

Key:
Assay in all cases: NCI-60 one-dose screen, 48 h (100 = growth as untreated, 0 = no growth, -100 = all killed)
Settings in all cases: 10 µM unless noted
[1] = test system: NCI-H23 lung
[2] = test system: NCI-H226 lung
[3] = test system: NCI-H322M lung
[4] = test system: HOP-62 NSCLC
[5] = test system: NCI-H460 lung
[6] = test system: NCI-H522 lung
[7] = test system: A549/ATCC NSCLC
[8] = test system: 786-0 renal
[9] = test system: COLO 205 colon
[10] = test system: DU-145 prostate
[11] = test system: K-562 leukemia
[12] = test system: MALME-3M melanoma
[13] = test system: MDA-MB-231 breast
[14] = test system: RXF 393 renal
[15] = test system: SF-268 CNS
[16] = test system: SF-295 CNS
[17] = test system: SF-539 CNS
[18] = test system: UACC-257 melanoma
[19] = test system: M14 melanoma
[20] = test system: HCT-15 colon

Compound	growth [1]	growth [2]	growth [3]	growth [4]	growth [5]	growth [6]	growth [7]	growth [8]	growth [9]	growth [10]	growth [11]	growth [12]	growth [13]	growth [14]	growth [15]	growth [16]	growth [17]	growth [18]	growth [19]	growth [20]
O=C(Oc1ccc[nH]c1=O)c1cccc(Cl)c1	95.6%	109%	99.9%	90.5%	100%	95.3%	101%	90.7%	84.4%	113%	104%	104%	103%	163%	101%	108%	88.2%	113%	95.8%	91.2%
COc1cc(C2CC(=O)Nc3c2cc(Br)c2ccccc32)cc(Br)c1OC (stereo not given)	58.8%	27.1%	40.7%	24%	10.9%	21.3%	3.52% (active)	0.846% (active)	37.1%	64.7%	20.2%	39.9%	28%	35.8%	55.4%	-31.3% (active)	74.4%	73.4%	48.2%	39.6%
Cc1cc(NC(=O)Nc2cccc3ccccc23)no1	92.9%	108%	105%	103%	101%	91%	96.9%	96.4%	154%	118%	92.4%	101%	112%	99.6%	108%	103%	97.2%	105%	107%	95.2%
COc1cc2c(cc1OCCCOc1ccc(-c3cc4ccccc4c4ccccc34)cc1)N=C[C@@H]1CCCN1C2=O	-39.3% (active)	-78.7% (active)	-69.4% (active)	-45% (active)	-45.2% (active)	-43.9% (active)	-17.4% (active)	-79.9% (active)	-0.637% (active)	-35.6% (active)	10.5%	-57.9% (active)	-71.2% (active)	-49.6% (active)	-61.2% (active)	-64.6% (active)	-57.6% (active)		-34.2% (active)	-64% (active)
Nc1ccc2c3c(cccc13)-c1ccccc1-2	97.7%	55.5%	75.1%	100%	99.1%	68.5%	85.1%	68.4%	96.5%	109%	84.4%	98.4%	76.5%	93%	78.4%	102%		104%	90.2%	86.1%
c1cnc2n[nH]c(Nc3ncnc4c3sc3ncccc34)c2c1	82.4%	93.8%	106%	90.8%	96%	82.1%	87.3%	106%	107%	115%	86.8%	92.9%	97.4%	99.6%	108%		105%	90.3%	97.4%	95.1%
Fc1ccc(-c2nnc(/C=C/c3cn(-c4ccccc4)nc3-c3ccccc3)o2)cc1	88%	92.8%	95.5%	87.4%	78.6%	85.3%	75.2%	89.8%	94.2%	110%	107%	88.9%	94.2%	105%	103%	94.4%	89.1%			96.1%
O=C1C(Cl)=C(N=Nc2c(Cl)c(O)c3ccccc3c2O)C(=O)c2ccccc21	68.2%	90.1%	45%	52.1%	55.7%	72.7%	51.9%	98.4%	86.7%	81.3%	37.1%	43.1%	61.2%	88.5%	77.9%	33.2%	96.2%		59.5%	61.7%
O=c1ccn(C2CCCO2)c(=O)[nH]1 (stereo not given)	119%	114%	117%	107%	106%	98.5%	95.3%	109%	118%	109%	105%	116%	107%	111%	104%		91.6%	90.9%	107%	
Cc1cc(CC(=O)O)n(C)c1C(=O)c1ccc(Cl)cc1	96.3%	95.2%	120%	117%	115%	101%	108%	103%	114%	125%	103%	102%	109%	117%	114%	93.1%		104%	106%	103%
COc1cc2c(cc1OCCCCCn1c(-c3ccc(OCc4ccccc4)cc3)nc3cc(N4CCOCC4)ccc31)N=C[C@@H]1CCCN1C2=O	15.5%	-41.1% (active)	27.8%	20%	-3.28% (active)	-4.59% (active)	6.91% (active)	-22.5% (active)	-14% (active)	29.7%	36.1%	-29.7% (active)	9.63% (active)	-26.7% (active)	14.6%	7.34% (active)	11%		9.2% (active)	-22.7% (active)
